This note sets out measurements from the OligoGym collection.
Also: reference of the scale not given here.

One test concerns the target ALDH9A1. Kind of test: pooled miR-30 sensor sort-seq; sequence = guide strand. The conditions noted are these: shRNA.
TAGATTTCCTCTATCGCAGTAG showed a sensor-assay potency score (higher = more potent) of 0.289.
For TCTCATGTAATATCCATCCTTT, the sensor-assay potency score (higher = more potent) was -0.314.
Turning to TTAAAGGGTAGCTCCACTGGTG, the sensor-assay potency score (higher = more potent) is -0.285.
On the same count and under the same terms, as for TTGTTAATGAAGCACGTCCCAG, the figure is -1.05.

Another test concerns the target ALG10B. The description is as above. The conditions noted are these: shRNA.
In turn, TATTTCAGAATTGCATATCTTT had a sensor-assay potency score (higher = more potent) of -0.42.
Same read-out and setting: as for TTTTGTGCAATGACATTCCCTG, the figure is 0.314.
TTGCATAGCAACTCAGTTCACA came in with a sensor-assay potency score (higher = more potent) of -0.443.
Same read-out and setting: as for ACTATAACAATGAACAAGCATA, the figure is -1.35.
On the same count and under the same terms, as for TTTCTGAGGAACTATAACAATG, the figure is -1.85.
The same measure, in the same setting: as for TTCATGACTACTCCGATCGCCA, the figure is -0.64; as for TAATTTTGCTAGGAGACAGGAG, -0.56.
With TAAAGTGTTGGAAATACTGCTA, the sensor-assay potency score (higher = more potent) was -0.0567.

The next test deals with ALG3. The test is described as above. To be noted: shRNA.
For the sequence TGAGGGTAGACTCAGGTCCTGA, the sensor-assay potency score (higher = more potent) is -1.65.
The same measure, in the same setting: as for TTGATGACGCCTTCTACCTCGG, the figure is -0.378; as for TGGGTCATTGAAGAGCCGCAGC, -1.28; as for AAGAGCAGCACATTCATCTTCA, 0.161.
The same measure, in the same setting: the figure for TATGTGTTCCAGGAGAGCTCGA is -0.768; for ATAGTCATAGGTACCATTGATG it is -0.727; for TAGAACTGGTAGTGGAGGGAGC it is -0.534.
The same measure, in the same setting: the figure for TAGGTACCATTGATGACGCCTT is -0.738; for TATAGTCATAGGTACCATTGAT it is -0.777; for ATAGATCAAGAAGACAAGCAGC it is -0.15.
Sequence ATGTACACGAAACCAGCTGGGT showed a sensor-assay potency score (higher = more potent) of -1.42.
Same read-out and setting: the figure for TAAAGATGTACACGAAACCAGC is -1.12.

The target of the next test is ALOX12B. The description is as above. To be noted: shRNA.
Consider TTGGCTAGCAGCCAGTCCCACT, for which the sensor-assay potency score (higher = more potent) was -1.48.
Still for that read-out and setting: the figure for TCATCTGCTGTTGTCTTTCCTG is -0.399; for TCTGCTGTTGTCTTTCCTGTGG it is -0.381; for TAGAAGTCCTGCTTGGCTCTGA it is 0.53.
TCATTGAGGAGAACGGCCCGGC: the sensor-assay potency score (higher = more potent) was 0.146.
Still for that read-out and setting: as for AACTTGTCTGGGATCCGCGTGC, the figure is 0.172; as for TATAGTGACATATCGGATCAGC, -0.0361.
Still for that read-out and setting: as for TCGCCAGTGGTAGAAGTCCTGC, the figure is -1.5; as for TAGCCATTCCACTCAGGCCGGT, -1.01; as for TGATCTGGACGGTGTATCGGGT, -0.615.
The same measure, in the same setting: the figure for TCTGATCTCCTCTTTTCTGTGC is 0.286; for TTGCAGTCCAACAGGCCGCGGA it is -0.697; for AATGCTGTTGATCTGGACGGTG it is -0.387.
With TTAAAGTTGATGAGAATTGGGA, the sensor-assay potency score (higher = more potent) was -0.16.
Still for that read-out and setting: as for TGTAGAACTCCGCATAGCGTAC, the figure is -1.11; as for TTGCCAGGGAAAATTTTCCTAA, -0.741.
